# Data as given in PubChem BioAssay (NCATS).
# Inconclusive results are not listed. A call without a number means that no potency is given here. The source made the active and inactive calls. Calls come from the whole dose curve; as a rule, active = well fitted curve in the direction sought with a large enough effect; inconclusive = small, poorly fitted or top-dose-only effect, or another doubt; inactive = no such curve, though single readings can be large; an effect the other way counts as inactive or inconclusive. Non-standard residues stand in square brackets, D forms with d. Residues, ends and D or L forms follow the SMILES beside them. *: point of attachment. Sta = CC(C)C[C@H](N)[C@@H](O)CC(=O)O; Isovaleryl = CC(C)CC(=O)*
# Columns and labels:
# [1] = Quantitative High-Throughput drug screen in 47 multiple myeloma cell lines against the NCATS MIPE library collection: OPM2_DSMZ cell viability assay (AID 1919872); note: nearly all actives have a fitted effect of over 30% in size; note: potency is the fitted concentration of half-maximal effect
# How it was run: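 Relative luminescence from CellTiter-Glo served as the viability signal, referenced to DMSO-treated (100%) and cell-free medium (0%) controls. Treatment lasted 48 hours at 37C with 500 cells per well.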
# [2] = Quantitative High-Throughput drug screen in 47 multiple myeloma cell lines against the NCATS MIPE library collection: KMS11_JCRBsus cell viability assay (AID 1919873); note: nearly all actives have a fitted effect of over 50% in size; note: potency is the fitted concentration of half-maximal effect
# How it was run: (§1)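 Viability after 48 h drug exposure was measured as ATP-dependent luminescence. Cells, 500 per well, sat at 37 °C under 5% CO2; DMSO wells set 100%, media-only wells 0%.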
# [3] = Quantitative High-Throughput drug screen in 47 multiple myeloma cell lines against the NCATS MIPE library collection: KMS28BM_JCRB cell viability assay (AID 1919874); note: nearly all actives have a fitted effect of over 35% in size; note: potency is the fitted concentration of half-maximal effect
# How it was run: as §1
# [4] = biological target: Cytochrome P450 3A4 (Homo sapiens) (UniProt P08684); test: qHTS for inhibitors of CYP3A4 against the NCATS DSHEA and TCM libraries (AID 1919971); details: recombinant CYP3A4 enzyme activity, luminescence qHTS; note: potency is the fitted concentration of half-maximal effect
# Cytochrome P450 3A4 (Homo sapiens), sequence (P08684 whole entry, looked up): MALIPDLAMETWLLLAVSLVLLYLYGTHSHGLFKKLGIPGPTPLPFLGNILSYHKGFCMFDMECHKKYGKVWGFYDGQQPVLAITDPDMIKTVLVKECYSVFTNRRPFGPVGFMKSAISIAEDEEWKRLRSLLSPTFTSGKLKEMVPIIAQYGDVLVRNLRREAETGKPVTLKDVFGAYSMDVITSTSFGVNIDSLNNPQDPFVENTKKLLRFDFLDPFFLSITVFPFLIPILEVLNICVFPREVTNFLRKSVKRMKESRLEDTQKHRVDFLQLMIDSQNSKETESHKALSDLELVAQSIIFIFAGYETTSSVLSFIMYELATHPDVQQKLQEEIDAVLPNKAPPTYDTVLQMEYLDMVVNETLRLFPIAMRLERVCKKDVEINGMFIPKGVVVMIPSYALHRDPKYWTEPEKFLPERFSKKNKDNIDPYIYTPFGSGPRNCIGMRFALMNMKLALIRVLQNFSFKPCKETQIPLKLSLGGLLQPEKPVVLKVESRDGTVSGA
# How it was run: (§2)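 Luminescent P450-Glo readout. Enzyme plus pro-luciferin substrate in manufacturer buffer (typically 100 mM KPO4); 15 min RT preincubation; 1x NADPH regenerating system, 30-45 min RT in the dark; detection reagent 30 min.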
# [5] = biological target: Cytochrome P450 2D6 (Homo sapiens) (UniProt P10635); test: qHTS for inhibitors of CYP2D6 against the NCATS DSHEA and TCM libraries (AID 1919972); details: CYP2D6 enzymatic inhibition, luminescence qHTS; note: potency is the fitted concentration of half-maximal effect
# Cytochrome P450 2D6 (Homo sapiens), sequence (P10635 whole entry, looked up): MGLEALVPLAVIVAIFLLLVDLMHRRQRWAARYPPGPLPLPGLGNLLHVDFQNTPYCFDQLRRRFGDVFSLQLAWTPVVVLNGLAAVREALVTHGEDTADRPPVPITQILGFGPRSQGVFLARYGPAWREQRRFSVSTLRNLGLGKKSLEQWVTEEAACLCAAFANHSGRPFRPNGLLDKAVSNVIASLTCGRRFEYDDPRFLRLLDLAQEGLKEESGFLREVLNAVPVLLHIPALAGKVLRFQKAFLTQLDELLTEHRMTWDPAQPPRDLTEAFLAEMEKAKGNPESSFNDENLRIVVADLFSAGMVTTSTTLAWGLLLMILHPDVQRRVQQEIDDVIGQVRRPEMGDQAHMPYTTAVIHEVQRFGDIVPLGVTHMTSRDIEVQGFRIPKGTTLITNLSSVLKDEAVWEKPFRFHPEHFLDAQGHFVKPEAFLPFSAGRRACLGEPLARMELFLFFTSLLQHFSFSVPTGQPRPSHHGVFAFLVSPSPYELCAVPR
# How it was run: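 Steps: enzyme plus luciferin substrate dispensed; test substances pinned; 15 min RT; 1x NADPH regenerating solution added, 30–45 min RT protected from light; detection reagent, 30 min RT; luminescence measured. Minus-enzyme wells as background.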
# [6] = biological target: Cytochrome P450 2C9 (Homo sapiens) (UniProt P11712); test: qHTS for inhibitors of CYP2C9 against the NCATS DSHEA and TCM libraries (AID 1919973); details: recombinant CYP2C9 enzyme activity, luminescence; note: potency is the fitted concentration of half-maximal effect
# Cytochrome P450 2C9 (Homo sapiens), sequence (P11712 whole entry, looked up): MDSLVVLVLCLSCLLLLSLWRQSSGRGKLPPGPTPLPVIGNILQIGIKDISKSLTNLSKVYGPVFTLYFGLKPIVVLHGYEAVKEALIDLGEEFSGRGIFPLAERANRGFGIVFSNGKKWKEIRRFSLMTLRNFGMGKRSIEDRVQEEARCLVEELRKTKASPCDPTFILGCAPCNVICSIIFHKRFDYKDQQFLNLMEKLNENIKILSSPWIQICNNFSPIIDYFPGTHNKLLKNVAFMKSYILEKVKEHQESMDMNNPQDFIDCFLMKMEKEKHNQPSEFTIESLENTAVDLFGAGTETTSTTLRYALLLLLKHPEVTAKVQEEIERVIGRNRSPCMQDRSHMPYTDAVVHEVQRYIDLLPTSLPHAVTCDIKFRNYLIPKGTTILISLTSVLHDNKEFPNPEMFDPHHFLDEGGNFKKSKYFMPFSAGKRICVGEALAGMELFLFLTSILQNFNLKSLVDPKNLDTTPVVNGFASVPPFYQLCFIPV
# How it was run: as §2
# [7] = biological target: Cytochrome P450 2C19 (Homo sapiens) (UniProt P33261); test: qHTS for inhibitors of CYP2C19 against the NCATS DSHEA and TCM libraries (AID 1919974); details: CYP2C19 enzyme inhibition, luminescence qHTS;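 note: luminescence from luciferin released by CYP2C19 oxidation of a pro-luciferin substrate; potency is the fitted concentration of half-maximal effect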
# Cytochrome P450 2C19 (Homo sapiens), sequence (P33261 whole entry, looked up): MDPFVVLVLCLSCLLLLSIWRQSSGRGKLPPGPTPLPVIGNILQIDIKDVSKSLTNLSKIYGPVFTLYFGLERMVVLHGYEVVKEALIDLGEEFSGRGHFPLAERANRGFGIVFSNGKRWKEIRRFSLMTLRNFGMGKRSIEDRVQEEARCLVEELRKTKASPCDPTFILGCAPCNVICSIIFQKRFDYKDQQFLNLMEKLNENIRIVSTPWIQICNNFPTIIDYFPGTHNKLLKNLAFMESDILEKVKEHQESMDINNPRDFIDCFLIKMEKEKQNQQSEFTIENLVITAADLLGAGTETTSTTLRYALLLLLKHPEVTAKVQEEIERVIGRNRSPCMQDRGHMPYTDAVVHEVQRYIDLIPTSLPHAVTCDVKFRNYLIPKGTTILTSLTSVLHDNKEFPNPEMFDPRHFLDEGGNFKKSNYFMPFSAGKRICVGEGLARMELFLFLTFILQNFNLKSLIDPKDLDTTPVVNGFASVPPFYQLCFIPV
# How it was run: as §2
# [8] = KB-3-1 P-gp reporter qHTS against the NCATS DSHEA and TCM libraries (AID 1919975)
# Source text: Assay Development and Screening Technology Laboratory (ADST)
# National Center for Advancing Translational Sciences (NCATS), Rockville, MD
# National Institute of Health (NIH), Bethesda, Maryland
# Dietary Supplements and Natural Products have minor oversight of their safety and efficacy. We assembled a collection of Dietary Supplements and Natural Products (DSNP) as well as Traditional Chinese Medicinal (TCM) Plant extracts, which were screened against an in vitro panel of assays, including a liver cytochrome p450 enzyme panel, CAR/PXR signaling pathways, and P-gp transporter assays, to assess their activity. This pipeline facilitated the interrogation of Natural Product-Drug Interaction (NaPDI) through prominent metabolizing pathways. In addition, we compared the activity profiles of the DSNP/TCM substances with those of an approved drug collection. […] Overall, we highlight four significant bioactivity profiles (measured by p-values) as examples of this prediction. […] To profile potential P-gp activity, a differential cell viability was measured against two cell lines: a parental KB-3-1 human cervical adenocarcinoma cell line and the drug-resistant subline KB-8-5-11 that overexpresses P-gp. […]
# 8; Read; Luminescence; ViewLux plate reader. […]
# 8. Luminescence intensity was detected using a PerkinElmer ViewLux microplate reader. […]
# [9] = biological target: Cytochrome P450 1A2 (Homo sapiens) (UniProt P05177); test: qHTS for inhibitors of CYPIA2 against the NCATS DSHEA and TCM libraries (AID 1919976); details: recombinant CYP1A2 enzyme activity, luminescence; note: potency is the fitted concentration of half-maximal effect
# Cytochrome P450 1A2 (Homo sapiens), sequence (P05177 whole entry, looked up): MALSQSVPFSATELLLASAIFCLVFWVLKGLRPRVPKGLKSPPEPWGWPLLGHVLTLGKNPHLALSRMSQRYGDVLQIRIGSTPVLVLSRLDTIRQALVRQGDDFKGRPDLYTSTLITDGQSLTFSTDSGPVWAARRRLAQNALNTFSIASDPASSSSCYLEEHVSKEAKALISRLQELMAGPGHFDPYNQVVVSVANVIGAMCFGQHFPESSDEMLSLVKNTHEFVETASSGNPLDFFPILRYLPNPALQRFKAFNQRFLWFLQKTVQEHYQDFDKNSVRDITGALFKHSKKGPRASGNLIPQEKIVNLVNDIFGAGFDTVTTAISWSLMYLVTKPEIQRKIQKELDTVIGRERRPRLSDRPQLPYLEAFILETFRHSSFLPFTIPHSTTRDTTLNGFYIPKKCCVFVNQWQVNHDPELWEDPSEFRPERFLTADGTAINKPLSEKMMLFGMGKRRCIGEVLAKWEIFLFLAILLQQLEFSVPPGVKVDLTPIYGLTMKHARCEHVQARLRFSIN
# How it was run: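 Human CYP1A2 with its pro-luciferin substrate in supplier buffer (typically 100 mM KPO4) was pre-incubated with compounds 15 min at RT. Reaction was started with 1x NADPH regeneration solution and run 30-45 min at RT in the dark, then luminescence was read after P450-Glo detection reagent (30 min RT).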
# [10] = Dual reporter qHTS for agonist of Pregnane X Receptor (hPXR) against the NCATS DSHEA and TCM libraries: Fluorescence readout (AID 1920058)
# How it was run: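 hPXR-Luc HepG2 cells (2000/well) in phenol red-free medium with charcoal-stripped FBS attached for 5 h, then were exposed to compounds for about 24 h at 37 °C. Viability was read by CellTiter-Fluor fluorescence (Ex/Em 405/540 nm) after 1 h.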
smiles,measurement,setting,value
COc1ccccc1N1CCN(CCN(C(=O)C2CCCCC2)c2ccccn2)CC1,Potency,[1],inactive
same,Potency,[2],inactive
same,Potency,[3],inactive
CC(C)CC(=O)N[C@H](C(=O)N[C@H](C(=O)N[C@@H](CC(C)C)[C@@H](O)CC(=O)N[C@@H](C)C(=O)N[C@@H](CC(C)C)[C@@H](O)CC(=O)O)C(C)C)C(C)C (Isovaleryl-VV[Sta]A[Sta]-OH),Potency,[1],inactive
same,Potency,[2],inactive
same,Potency,[3],inactive
CCN(CCO)CCCC(C)Nc1ccnc2cc(Cl)ccc12 (centres undefined),Potency,[1],inactive
same,Potency,[2],inactive
same,Potency,[3],inactive
Cc1ccc(C)c(OCCCC(C)(C)C(=O)O)c1,Potency,[1],inactive
same,Potency,[2],inactive
same,Potency,[3],inactive
C[C@H](Cc1ccc(O)c(O)c1)[C@@H](C)Cc1ccc(O)c(O)c1,Potency,[1],18.7 µM (active)
same,Potency,[2],18.7 µM (active)
same,Potency,[3],23.5 µM (active)
O=C(NCCO[N+](=O)[O-])c1cccnc1,Potency,[1],inactive
same,Potency,[3],inactive
CN(C)CCc1c[nH]c2ccc(Cn3cncn3)cc12,Potency,[1],inactive
same,Potency,[2],inactive
same,Potency,[3],inactive
Nc1cccc2c1CN(C1CCC(=O)NC1=O)C2=O (centres undefined),Potency,[1],inactive
same,Potency,[3],inactive
C[C@]12CCC(=O)C=C1CC[C@@H]1[C@H]2[C@@H](O)C[C@@]2(C)[C@H]1CC[C@]2(O)C(=O)CO,Potency,[1],inactive
same,Potency,[2],0.187 µM (active)
same,Potency,[3],inactive
COc1ccc2cc([C@H](C)C(=O)O)ccc2c1,Potency,[1],inactive
same,Potency,[3],inactive
c1ccc2[nH]c(-c3cscn3)nc2c1,Potency,[1],inactive
same,Potency,[2],inactive
same,Potency,[3],inactive
C[C@@H](N)C1CCC(C(=O)Nc2ccncc2)CC1 (some centres undefined),Potency,[1],inactive
same,Potency,[2],inactive
same,Potency,[3],inactive
CC(C)Oc1ccc2c(=O)c(-c3ccccc3)coc2c1,Potency,[1],inactive
same,Potency,[2],inactive
same,Potency,[3],inactive
CC(S)C(=O)NCC(=O)O (centres undefined),Potency,[1],inactive
same,Potency,[2],inactive
same,Potency,[3],inactive
Nc1nc(OCc2ccccc2)c2[nH]cnc2n1,Potency,[1],inactive
same,Potency,[2],inactive
same,Potency,[3],inactive
CCOC(=O)C1=C[C@@H](OC(CC)CC)[C@H](NC(C)=O)[C@@H](N)C1,Potency,[1],inactive
same,Potency,[2],inactive
same,Potency,[3],inactive
Cc1cc(O)c2c(c1)C(=O)c1cc(O)cc(O)c1C2=O,Potency,[1],inactive
same,Potency,[2],inactive
same,Potency,[3],inactive
same,Potency,[4],10 µM (active)
same,Potency,[5],22.4 µM (active)
same,Potency,[6],8.91 µM (active)
same,Potency,[7],22.4 µM (active)
same,outcome,[8],inactive
same,Potency,[9],8.91 µM (active)
same,outcome,[10],inactive
NNc1nncc2ccccc12,Potency,[1],inactive
same,Potency,[2],inactive
same,Potency,[3],inactive
N[C@@H](Cc1cc(I)c(Oc2cc(I)c(O)c(I)c2)c(I)c1)C(=O)O,Potency,[1],inactive
same,Potency,[2],inactive
same,Potency,[3],inactive
CCOC(=O)C1=C(O)C(=O)N(Cc2ccccc2)C1,Potency,[1],inactive
same,Potency,[2],inactive
same,Potency,[3],inactive
Cc1cc2c(s1)Nc1ccccc1N=C2N1CCN(C)CC1,Potency,[1],inactive
same,Potency,[2],inactive
same,Potency,[3],inactive
O=C(O)CCNC(=O)c1ccc(N=Nc2ccc(O)c(C(=O)O)c2)cc1,Potency,[1],inactive
same,Potency,[2],inactive
same,Potency,[3],inactive
NC(=NCc1ccccc1)NC(=O)c1nc(Cl)c(N)nc1N,Potency,[1],inactive
same,Potency,[2],inactive
same,Potency,[3],inactive
O=C1CCc2ccc(OCCCCN3CCN(c4cccc(Cl)c4Cl)CC3)cc2N1,Potency,[1],inactive
same,Potency,[3],inactive
CCCCC(CC)COC(=O)C(C#N)=C(c1ccccc1)c1ccccc1 (centres undefined),Potency,[1],inactive
same,Potency,[2],inactive
same,Potency,[3],inactive
O=P(O)(O)C(O)(Cn1ccnc1)P(=O)(O)O,Potency,[1],inactive
same,Potency,[2],inactive
same,Potency,[3],inactive
CS(=O)(=O)OCCCCOS(C)(=O)=O,Potency,[1],inactive
same,Potency,[2],inactive
same,Potency,[3],inactive
Cc1nc2n(c(=O)c1CCN1CCC(c3noc4cc(F)ccc34)CC1)CCCC2,Potency,[1],inactive
same,Potency,[2],inactive
same,Potency,[3],inactive
Cc1cc2cc3c(C)cc(=O)oc3c(C)c2o1,Potency,[1],inactive
same,Potency,[3],inactive
CCN(CC)CCOc1ccc(Nc2ncc3cc(-c4c(Cl)cccc4Cl)c(=O)n(C)c3n2)cc1,Potency,[1],1.18 µM (active)
same,Potency,[2],0.0418 µM (active)
same,Potency,[3],0.526 µM (active)
Nc1ncn([C@H]2C[C@H](O)[C@@H](CO)O2)c(=O)n1,Potency,[1],inactive
same,Potency,[2],0.59 µM (active)
same,Potency,[3],inactive
Cc1ncc([N+](=O)[O-])n1CC(C)O (centres undefined),Potency,[1],inactive
same,Potency,[2],inactive
same,Potency,[3],inactive
CC(=O)NC[C@H]1CN(c2ccc(N3CCOCC3)c(F)c2)C(=O)O1,Potency,[1],inactive
same,Potency,[3],inactive
O=C(CCc1ccc(O)cc1)c1c(O)cc(O)cc1O,Potency,[1],3.32 µM (active)
same,Potency,[3],inactive
Cc1nc(-c2ccc(OCC(C)C)c(C#N)c2)sc1C(=O)O,Potency,[1],inactive
same,Potency,[2],inactive
same,Potency,[3],inactive
CN(C)c1ccc2nc3ccc(=[N+](C)C)cc-3sc2c1,Potency,[2],2.64 µM (active)
same,Potency,[3],2.96 µM (active)
CC(=O)O[C@H]1C(=O)[C@@]2(C)C([C@H](OC(=O)c3ccccc3)[C@]3(O)C[C@H](OC(=O)[C@H](O)[C@@H](NC(=O)c4ccccc4)c4ccccc4)C(C)=C1C3(C)C)[C@]1(OC(C)=O)CO[C@@H]1C[C@@H]2O (some centres undefined),Potency,[2],inactive
COc1cc(C(C)=O)ccc1OCCCN1CCC(c2noc3cc(F)ccc23)CC1,Potency,[1],inactive
same,Potency,[3],5.9 µM (active)
O=C(NCC1CCCCN1)c1cc(OCC(F)(F)F)ccc1OCC(F)(F)F (centres undefined),Potency,[2],23.5 µM (active)
same,Potency,[3],18.7 µM (active)
Nc1nc(N)c(N=O)c(OCC2CCCCC2)n1,Potency,[2],6.62 µM (active)
same,Potency,[3],16.6 µM (active)
